From PubChem BioAssay (NCATS)
Values joined by “and” are separate entries in the source; they are usually repeats but may differ in a detail not shown here. Identical values can stand only once. Records with an inconclusive call do not appear. A structure can be active in one record and inactive in another. Active and inactive are the calls of the source. The call rests on the fitted dose curve; in most records, active means well fitted curve in the direction sought with a large enough effect; inconclusive means small, poorly fitted or top-dose-only effect, or another doubt; inactive means no such curve, though single readings can be large; an effect the other way counts as inactive or inconclusive.

Key:
[1] = Viability qHTS for spleen associated tyrosine kinase inhibitor (SYKi) drug resistant MV4-11 cells (AID 1963824); further: nearly all actives have a fitted effect of over 35% in size; further: potency means the concentration at half of the fitted maximal effect
In short: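 SYK-inhibitor-resistant MV4-11 AML cells were seeded at 500 per well onto compound and cultured 72 hours (37 °C, 5% CO2). CellTiter-Glo was then added, and after 10 min at room temperature, luminescence gave viability.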

[2] = Cellular viability qHTS for adrenocortical cancer (ACC) cell line SW-13 (AID 1963989); details: SW-13 ACC cells viability, CellTiter-Glo, 48 h; activity (max response): stronger effect = lower value; further: nearly all actives have a fitted effect of over 65% in size; further: potency means the concentration at half of the fitted maximal effect;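 on activity (max response): cells grown in serum-free medium with ITS supplement; on the % scale 0 is the no-effect control and ±100 the full control effect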
In short: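 48 h treatment, SW-13 in ITS/DMEM serum-free; doses up to 46 uM; readout CellTiter-Glo luminescence; curve fit four-parameter logistic.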

[3] = Cellular viability qHTS for adrenocortical cancer (ACC) cell line NCI-H295R (AID 1963990); further: nearly all actives have a fitted effect of over 60% in size; further: potency means the concentration at half of the fitted maximal effect;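 on activity change, negative = viability loss: 0% = DMSO only wells and -100% = full killing with cytotoxic reference compound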
In short: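 Compound titrations (up to 46 uM final) are applied to NCI-H295R cultures for 48 h at 37C. Viable cell number is estimated by CellTiter-Glo signal, normalised to DMSO and doxorubicin controls.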

[4] = Quantitative highthroughput screen to assess conditional lethalithy of NOMO1 cells grown in RPMI1640 with untreated serum (RPMI+s) (AID 1963876);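 further: 100% = DMSO wells and 0% = empty wells without cells; nearly all actives have a fitted effect of over 35% in size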
In short: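 Each medium arm—HPLM with 10% dialyzed FBS, or RPMI1640 with 5 mM glucose and 10% untreated or dialyzed FBS—was screened against an 11-point, 3-fold compound titration for 48 h at 37 °C, with CellTiter-Glo luminescence as endpoint.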

O=C(O)CNC(=O)CNC(=O)CNC(=O)CSC(=O)c1ccccc1
Potency [1]: inactive | activity (max response) [2]: -23.1% (inactive) | Potency [3]: inactive

O[C@@H](c1cc(C(F)(F)F)nc2c(C(F)(F)F)cccc12)[C@H]1CCCCN1
Potency [1]: 9.44 µM (active) | Potency [2]: 16.4 µM (active) | Potency [3]: 5.17 µM (active)

Cc1c(NC(C)C)c(=O)n(-c2ccccc2)n1C
Potency [1]: inactive | activity (max response) [2]: 8.03% (inactive) | Potency [3]: inactive

Cc1ccc(Sc2ccccc2N2CCNCC2)c(C)c1
Potency [1]: 4.68 µM (active) | Potency [2]: 25.1 µM (active) | Potency [3]: 3.55 µM (active)

COc1cc(NC(C)CCCN)c2ncccc2c1 (centres undefined)
Potency [1]: 5.31 µM (active) | Potency [2]: 4.61 µM (active) | Potency [3]: 8.2 µM (active)

C[C@]12CCC(=O)C=C1CC[C@@H]1[C@@H]2CC[C@@]2(C)[C@H]1CC[C@]2(O)C(=O)CO
Potency [1]: inactive | activity (max response) [2]: -2.88% (inactive) | Potency [3]: inactive

NC(N)=NN=C(/C=C/c1ccc([N+](=O)[O-])o1)/C=C/c1ccc([N+](=O)[O-])o1
Potency [1]: 5.31 µM (active) | Potency [2]: 2.59 µM (active) | Potency [3]: 1.03 µM (active)

Cc1c(N)cccc1C(F)(F)F
Potency [1]: inactive | activity (max response) [2]: 12.6% (inactive) | Potency [3]: inactive

Cc1c(-c2c(-c3ccc(F)o3)sc3ncnc(O[C@@H](Cc4ccccc4OCc4ccnn4CC(F)(F)F)C(=O)O)c23)ccc(OCCN2CCN(C)CC2)c1Cl
Potency [1]: 0.0132 µM (active) | Potency [2]: 0.199 µM (active) | Potency [3]: 1.58 µM (active)

Nc1ncccc1-c1nc2ccc(-c3ccccc3)nc2n1-c1ccc(C2(N)CCC2)cc1
Potency [1]: 5.25 µM (active) | Potency [2]: 25.1 µM (active) | Potency [3]: 3.98 µM (active)

C=C[C@H]1CN2CCC1C[C@@H]2C(O)c1ccnc2ccc(OC)cc12 (some centres undefined)
Potency [1]: 14.8 µM (active) | activity (max response) [2]: 3.34% (inactive) | Potency [3]: inactive

CN1[C@@H]2CCC[C@H]1CC(NC(=O)c1nn(C)c3ccccc13)C2 (some centres undefined)
Potency [1]: inactive | activity (max response) [2]: 2.83% (inactive) | Potency [3]: inactive

CC[C@@]1(O)C(=O)OCc2c1cc1n(c2=O)Cc2c-1nc1cc(F)c(C)c3c1c2[C@@H](N)CC3
Potency [1]: 0.0042 µM (active) | Potency [2]: 0.794 µM (active) | Potency [3]: 5.01 µM (active)

O=C(NOCCO)c1cc(CN2OCCCC2=O)c(F)c(F)c1Nc1ccc(I)cc1F
Potency [1]: 0.0651 µM (active) | Potency [2]: 7.08 µM (active) | Potency [3]: 25.1 µM (active)

CC(C)n1cc(-c2ccc3c(c2)N(C)CC3)c2c(NS(=O)(=O)c3ccn(C)n3)ccnc21
Potency [1]: 18.6 µM (active) | activity (max response) [2]: 9.47% (inactive) | Potency [3]: inactive

Clc1cccc(C(c2ccc3nc[nH]c3c2)n2ccnc2)c1 (centres undefined)
Potency [1]: inactive and 18.6 µM (active) | activity (max response) [2]: 10.9% (inactive) and -12.2% (inactive) | Potency [3]: inactive

C[C@]12CCC(=O)C=C1CC[C@H]1[C@@H]3CC[C@](O)(C(=O)CO)[C@@]3(C)C[C@H](O)[C@@]12F
Potency [1]: inactive | activity (max response) [2]: 6.22% (inactive) | Potency [3]: inactive

COc1ccc(-c2oc3ncnc(N)c3c2-c2ccc(NC(=O)Nc3cc(C(F)(F)F)ccc3F)cc2)cc1
Potency [1]: 103 nM (active) and 166 nM (active) | activity (max response) [2]: 0.756% (inactive) | Potency [3]: inactive

Oc1ccc(Cl)cc1Cc1cc(Cl)ccc1O
Potency [1]: 11.9 µM (active) | Potency [2]: 5.17 µM (active) | Potency [3]: 5.17 µM (active)

CCc1c(C(=O)NNC(=O)[C@@H](O)c2cc(F)cc(F)c2)ccc(O)c1C
Potency [1]: 9.2 µM (active) | activity (max response) [2]: -4.91% (inactive) | Potency [3]: inactive

Cc1cc(C)c2c(c1)[C@@H](N(Cc1cc(C(F)(F)F)cc(C(F)(F)F)c1)c1nnn(C)n1)CCCN2CC1CCC(C(=O)O)CC1 (some centres undefined)
Potency [1]: 18.6 µM (active) | activity (max response) [2]: -23.9% (inactive) | Potency [3]: inactive

CC/C(=C(/c1ccc(/C=C/C(=O)O)cc1)c1ccc2[nH]ncc2c1)c1ccc(F)cc1Cl
Potency [1]: 16.6 µM (active) | Potency [3]: 15.8 µM (active)

Oc1ccc(O)cc1
Potency [1]: 13.3 µM (active) | Potency [3]: inactive

CNC(=O)CCc1cc(-c2ccc(-c3ccc(C(F)(F)F)cc3)cc2)n(-c2ccc(N3CCNCC3)cc2)n1
Potency [1]: 2.09 µM (active) | Potency [2]: 3.98 µM (active) | Potency [3]: 7.08 µM (active)

O=C(Oc1cccc2cccnc12)c1ccccc1
Potency [1]: inactive | Potency [3]: 23.1 µM (active)

CC(=O)Oc1ccc2c(c1)CC[C@@H]1[C@@H]2CC[C@]2(C)[C@@H](O)CC[C@@H]12
Potency [1]: 15 µM (active) | Potency [3]: 18.4 µM (active)

Cc1ccc2nc(N)[nH]c(=O)c2c1Sc1ccncc1
Potency [1]: 4.61 µM (active) | Potency [3]: inactive

CS(=O)(=O)Nc1cc2occ(NC=O)c(=O)c2cc1Oc1ccccc1
Potency [1]: inactive | Potency [3]: inactive

Nc1cccc2c(N)cccc12
Potency [1]: 0.545 µM (active) | Potency [3]: 39.8 µM (active)

CCN(C)S(=O)(=O)Nc1ccc(F)c(C(=O)c2c[nH]c3ncc(-c4cnc(C5CC5)nc4)cc23)c1F
Potency [1]: 4.68 µM (active) | Potency [3]: 28.2 µM (active)

COC(=O)C1=C(C)NC(C)=C(C(=O)OC(C)(C)CN(C)CCC(c2ccccc2)c2ccccc2)C1c1cccc([N+](=O)[O-])c1 (centres undefined)
Potency [1]: 9.44 µM (active) | Potency [3]: 20.6 µM (active)

Cc1ccccc1C(=O)Nc1ccc(C(=O)N2CCCC(N(C)C)c3ccccc32)cc1 (centres undefined)
Potency [1]: 4.73 µM (active) and 4.61 µM (active) | Potency [3]: 1.64 µM (active)

COc1ccc2[nH]c(C(=O)N3CCC(CC(C)(C)O)CC3)cc2c1
Potency [1]: 18.6 µM (active) | Potency [3]: inactive

CN(Cc1ccc(/C=C/C(=O)NO)cc1)CC12CC3CC(CC(C3)C1)C2
Potency [1]: 0.235 µM (active) | Potency [2]: 2.24 µM (active) | Potency [3]: 0.447 µM (active)

NC[C@H]1O[C@H](O[C@H]2[C@H](O)[C@@H](O[C@H]3O[C@H](CO)[C@@H](O)[C@H](N)[C@H]3O)[C@H](N)C[C@@H]2N)[C@H](N)C[C@@H]1O
Potency [1]: 18.6 µM (active) | Potency [3]: inactive

C#C[C@]1(O)CC[C@H]2[C@@H]3CCc4cc(OC5CCCC5)ccc4[C@H]3CC[C@@]21C
Potency [1]: 11.9 µM (active) | activity (max response) [2]: -6.39% (inactive) | Potency [3]: 14.6 µM (active)

CC(C)[C@](O)(c1ccc2cc(OC(F)F)c(OC(F)F)cc2c1)c1cn[nH]n1
Potency [1]: 14.8 µM (active) | Potency [3]: 25.1 µM (active)

Cc1nc([C@](C)(O)CO)sc1-c1cnc(N)c(O[C@H](C)c2cc(F)ccc2-n2nccn2)c1
Potency [1]: 8.33 µM (active) | Potency [3]: 2.82 µM (active)

C/C(=C(\CCOP(=O)(O)O)SC(=O)c1ccccc1)N(C=O)Cc1cnc(C)nc1N
viability, % of control [1]: 78.4% [at 4.97 µM] (inactive) | activity change, negative = viability loss [3]: 7.45% [at 3.81 µM] (inactive)

CCCOc1ccc(CCc2nc3cc(-c4c(C)noc4C)ccc3n2CCN2CCOCC2)cc1
Potency [1]: 5.25 µM (active) | Potency [3]: 22.4 µM (active)

CN[C@@H](C)C(=O)N[C@H](C(=O)N1CCC[C@H]1C(=O)Nc1snnc1-c1ccccc1)C1CCCCC1
Potency [1]: 0.132 µM (active) | Potency [3]: inactive

CN[C@@H](C)C(=O)N[C@H](C(=O)N1CCC[C@H]1C(=O)Nc1sc(-c2ncco2)nc1-c1ccccc1)C1CCCCC1
Potency [1]: 0.59 µM (active) | Potency [3]: inactive

COc1cc2ncnc(Nc3cccc(Cl)c3F)c2cc1OC(=O)N1CCN(C)C[C@H]1C
Potency [1]: 7.31 µM (active) | Potency [3]: inactive

COc1cc(N)c(Cl)cc1C(=O)NC1CCN(CCCOc2ccc(F)cc2)CC1OC (centres undefined)
Potency [1]: 23.7 µM (active) | activity (max response) [2]: -12.2% (inactive) | Potency [3]: inactive

Clc1ccc(-c2nc3sccn3c2/C=N/OCc2ccc(Cl)c(Cl)c2)cc1
Potency [1]: inactive | activity (max response) [2]: 3.29% (inactive) | Potency [3]: inactive

C[C@@H]1C[C@H]2[C@@H]3C[C@H](F)C4=CC(=O)C(Cl)=C[C@]4(C)[C@@]3(F)[C@@H](O)C[C@]2(C)[C@@]1(O)C(=O)CO
Potency [1]: 11.9 µM (active) | activity (max response) [2]: -6.49% (inactive) | Potency [3]: inactive

CC(C)(C)NCC(O)COc1ccccc1OCC1CCCO1 (centres undefined)
Potency [1]: 0.015 µM (active) | activity (max response) [2]: -5.68% (inactive) | Potency [3]: inactive

CC(=O)N(CC(O)CO)c1c(I)c(C(=O)NCC(O)CO)c(I)c(C(=O)NCC(O)CO)c1I (centres undefined)
Potency [1]: inactive | activity (max response) [2]: 11.9% (inactive) | Potency [3]: inactive

CCOC(=O)[C@H](CCc1ccccc1)N[C@@H](C)C(=O)N1Cc2ccccc2C[C@H]1C(=O)O
Potency [1]: 5.96 µM (active) | Potency [3]: 16.4 µM (active)

C[C@@H]1C[C@H](N)C[C@H](c2ccncc2NC(=O)c2ccc(F)c(-c3c(F)cccc3F)n2)C1
Potency [1]: 2.63 µM (active) | Potency [3]: 28.2 µM (active)

CN[C@@H]1[C@H](O[C@H]2[C@H](O[C@@H]3[C@@H](O)[C@H](O)[C@@H](N=C(N)N)[C@H](O)[C@H]3N=C(N)N)O[C@@H](C)[C@]2(O)C=O)O[C@@H](CO)[C@H](O)[C@H]1O
Potency [1]: inactive | Potency [3]: inactive

COc1ccc2cc(C=O)ccc2c1
Potency [1]: inactive | activity (max response) [2]: 8.85% (inactive) | Potency [3]: inactive

CN(Cc1ccccc1)C(=O)c1ccc(S(=O)(=O)Nc2ccccc2)cc1
Potency [1]: 14.8 µM (active) | Potency [3]: inactive

CC[N+](CC)(CC)CCOc1ccc(/C=C/c2ccccc2)cc1
Potency [1]: inactive | Potency [3]: inactive

Oc1ccccc1C=NCc1ccccc1
Potency [1]: inactive | activity (max response) [2]: 6.8% (inactive) | Potency [3]: inactive

CN1CCCN=C1COC(=O)C(O)(c1ccccc1)C1CCCCC1 (centres undefined)
Potency [1]: inactive | activity (max response) [2]: 6.26% (inactive) | Potency [3]: inactive

CC(C(=O)O)c1ccc(C(=O)c2ccccc2)s1 (centres undefined)
Potency [1]: inactive | activity (max response) [2]: -5.09% (inactive) | Potency [3]: inactive

CN1CCN(c2ccc(Nc3ncc4cc(C#N)c(=O)n(C5CCCC5)c4n3)cc2)CC1
Potency [1]: 0.235 µM (active) | Potency [3]: inactive

NCc1ccc(S(N)(=O)=O)cc1
Potency [1]: inactive | Potency [3]: inactive

CC[C@H](NC(=O)[C@H](C)NC)C(=O)N1C[C@@H](O)C[C@H]1Cc1c(-c2[nH]c3cc(F)ccc3c2C[C@@H]2C[C@H](O)CN2C(=O)[C@H](CC)NC(=O)[C@H](C)NC)[nH]c2cc(F)ccc12
Potency [1]: 0.0074 µM (active) | Potency [3]: inactive

COc1cc(=C2C=c3ccccc3=N2)[nH]c1=Cc1[nH]c(C)cc1C
Potency [4]: inactive
